From the supplement of paper PMC6609913 come the findings set out here.

Structures can show the parent of a compound that is named as a salt. ± gives the standard deviation of the averaged measurements. Over roughly 1,300 compounds, “normalised cell viability” has its median near 1; the lowest 2% begin near 0.14. Only a selection was taken, and the lowest values are over-represented in it overall.

In this test the test system is V-C8 (BRCA2-deficient hamster cells). The test can be described thus: normalised cell viability (fraction of plate median); higher = more viable cells (less toxic). As to conditions: 5 µM. In a few lines:
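Hamster V-C8 cells lacking BRCA2 and V-C8 cells with BRCA2 restored were seeded in 96-well plates. Library drugs (10 mM DMSO stocks) were added 24 h later at 5 μM in 100 μl medium, next to DMSO control wells, for 3 days (screen 1) or 6 days (screen 2). Cell viability was read by resazurin assay, median-plate normalised (modified robust per cent of sample), and triplicate wells were averaged.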

For `CCCc1cc(=O)[nH]c(=S)[nH]1` [Propylthiouracil], the normalised cell viability is 1.02 ± 0.022 (treatment time: 3 days) and 1.025 ± 0.009 (treatment time: 6 days).
The like results for `Cc1ccc2c(c1)c1c3n2CCNC3CCC1` (stereo not given) [Pirlindole mesylate] were, in that order, 0.904 ± 0.084 and 0.9725 ± 0.0077.
Regarding `CCN(CC)CCc1nc(-c2ccccc2)no1` [Oxalamine citrate salt], the normalised cell viability reads like this: (treatment time: 3 days) 0.986 ± 0.061; (treatment time: 6 days) 0.933 ± 0.14.
For the compound `CCN(CC)C(=O)/C(C#N)=C/c1cc(O)c(O)c([N+](=O)[O-])c1` [Entacapone], the normalised cell viability reads like this: (treatment time: 3 days) 0.957 ± 0.024; (treatment time: 6 days) 1.06 ± 0.059.
The like results for `Nc1cc(-c2ccncc2)c[nH]c1=O` [Amrinone] were, in that order, 0.938 ± 0.029 and 0.951 ± 0.018.
In the case of `O=C1CN2Cc3c(ccc(Cl)c3Cl)N=C2N1` [Anagrelide], the normalised cell viability is 1.01 ± 0.077 (treatment time: 3 days) and 1.03 ± 0.054 (treatment time: 6 days).
Regarding `C[n+]1ccccc1/C=N/O` [Pralidoxime chloride], the normalised cell viability runs as follows: (treatment time: 3 days) 1.03 ± 0.029; (treatment time: 6 days) 1.02 ± 0.06.
Taken in the same sequence, the figures for `Cc1ncc([N+](=O)[O-])n1CCO` [Metronidazole] were 0.914 ± 0.088 and 1.04 ± 0.058.
Taken in the same sequence, the figures for `Clc1ccc(COC(Cn2ccnc2)c2ccc(Cl)cc2Cl)cc1` (stereo not given) [Econazole nitrate] were 0.938 ± 0.028 and 0.98 ± 0.023.
The like results for `CCCNC(C)C(=O)Nc1c(C)csc1C(=O)OC` (stereo not given) [Articaine hydrochloride] were, in that order, 1.03 ± 0.024 and 1.06 ± 0.084.
Turning to `CCN(CCO)CCCC(C)Nc1ccnc2cc(Cl)ccc12` (stereo not given) [Hydroxychloroquine sulfate], the normalised cell viability runs as follows: (treatment time: 3 days) 0.365 ± 0.05; (treatment time: 6 days) 0.524 ± 0.048.
Taken in the same sequence, the figures for `O=C1c2c(O)ccc(O)c2C(=O)c2c(NCCNCCO)ccc(NCCNCCO)c21` [Mitoxantrone dihydrochloride] were 0.143 ± 0.0017 and 0.116 ± 0.011.
With `CC(=O)OCC(=O)[C@@]1(O)CC[C@H]2[C@@H]3CCC4=CC(=O)CC[C@]4(C)[C@@]3(F)[C@@H](O)C[C@@]21C` [Fludrocortisone acetate], the normalised cell viability is 0.957 ± 0.08 (treatment time: 3 days) and 1.11 ± 0.041 (treatment time: 6 days).
Compound `CN1C2CCCC1CC(NC(=O)c1nn(C)c3ccccc13)C2` (stereo not given) [Granisetron] came in with a normalised cell viability (treatment time: 3 days) of 0.973 ± 0.092 and a normalised cell viability (treatment time: 6 days) of 1.03 ± 0.051.
Regarding `N[C@@H](C(=O)N[C@@H]1C(=O)N2C(C(=O)O)=C(Cl)CC[C@H]12)c1ccccc1` [Loracarbef], the normalised cell viability by setting is: (treatment time: 3 days) 1.05 ± 0.1; (treatment time: 6 days) 1.06 ± 0.033.
As to `CC(C)(C)c1ccc(C(O)CCCN2CCC(C(O)(c3ccccc3)c3ccccc3)CC2)cc1` (stereo not given) [Terfenadine], the normalised cell viability was determined as 0.13 ± 0.0051 (treatment time: 3 days) and 0.1 ± 0.0041 (treatment time: 6 days).
As to `CC/C(=C(\c1ccccc1)c1ccc(OCCN(C)C)cc1)c1ccccc1` [Tamoxifen citrate], the normalised cell viability by setting is: (treatment time: 3 days) 0.837 ± 0.019; (treatment time: 6 days) 0.767 ± 0.035.
In turn, `Cc1cc(/C=C/c2ccc3cc(N(C)C)ccc3[n+]2C)c(C)n1-c1ccccc1` [Pyrvinium pamoate] came in with a normalised cell viability (treatment time: 3 days) of 0.132 ± 0.0063 and a normalised cell viability (treatment time: 6 days) of 0.172 ± 0.012.
Taken in the same sequence, the figures for `CC(C(=O)O)c1ccc(N2Cc3ccccc3C2=O)cc1` (stereo not given) [Indoprofen] were 1.012 ± 0.0016 and 1.08 ± 0.013.
Taken in the same sequence, the figures for `CC(CCc1ccc(O)cc1)NCCc1ccc(O)c(O)c1` (stereo not given) [Dobutamine hydrochloride] were 1.01 ± 0.031 and 0.976 ± 0.027.
With `CC(O)(P(=O)(O)O)P(=O)(O)O` [Etidronic acid, disodium salt], the normalised cell viability reads like this: (treatment time: 3 days) 1.03 ± 0.024; (treatment time: 6 days) 1.05 ± 0.046.
The like results for `CN1C(C)(C)CCCC1(C)C` [Pempidine tartrate] were, in that order, 0.993 ± 0.026 and 1.048 ± 0.004.
Taken in the same sequence, the figures for `CC[C@H](C)C(=O)O[C@H]1CCC=C2C=C[C@H](C)[C@H](CC[C@@H]3C[C@@H](O)CC(=O)O3)[C@H]21` [Mevastatin] were 0.23 ± 0.011 and 0.229 ± 0.0063.
With `OCCN1CCN(CC/C=C2/c3ccccc3Sc3ccc(Cl)cc32)CC1` [Zuclopenthixol hydrochloride], the normalised cell viability was 0.605 ± 0.014 (treatment time: 3 days) and 0.61 ± 0.032 (treatment time: 6 days).
On to `NCCCC(O)(P(=O)(O)O)P(=O)(O)O` [Alendronate sodium], for which the normalised cell viability by setting is: (treatment time: 3 days) 0.709 ± 0.1; (treatment time: 6 days) 0.515 ± 0.033.
For `CC(=O)O[C@H]1C[C@@H]2CC[C@@H]3[C@H](CC[C@@]4(C)[C@H]3C[C@H]([N+]3(C)CCCCC3)[C@@H]4OC(C)=O)[C@@]2(C)C[C@@H]1N1CCCCC1` [Vecuronium bromide], the normalised cell viability by setting is: (treatment time: 3 days) 1.01 ± 0.047; (treatment time: 6 days) 1.04 ± 0.036.
Taken in the same sequence, the figures for `CC(=O)O[C@]1(C(C)=O)CC[C@H]2[C@@H]3C=C(Cl)C4=CC(=O)CC[C@]4(C)[C@H]3CC[C@@]21C` [Chlormadinone acetate] were 0.998 ± 0.06 and 0.983 ± 0.043.
Taken in the same sequence, the figures for `CS(=O)(=O)c1ccc(C2=C(c3ccccc3)C(=O)OC2)cc1` [Rofecoxib] were 1.02 ± 0.065 and 1.02 ± 0.016.
The like results for `CCN(CC)CCCC(C)Nc1c2ccc(Cl)cc2nc2ccc(OC)cc12` (stereo not given) [Quinacrine dihydrochloride dihydrate] were, in that order, 0.123 ± 0.011 and 0.108 ± 0.009.
In turn, `COc1cc([C@@H]2c3cc4c(cc3[C@@H](O[C@@H]3O[C@@H]5CO[C@@H](C)O[C@H]5[C@H](O)[C@H]3O)[C@H]3COC(=O)[C@H]23)OCO4)cc(OC)c1O` [Etoposide] had a normalised cell viability (treatment time: 3 days) of 0.155 ± 0.0057 and a normalised cell viability (treatment time: 6 days) of 0.133 ± 0.017.
